Source: PubChem BioAssay (EPA / NIEHS)
Results filed as inconclusive are left out. Activity calls are given as the source filed them. The calls were made as follows: active = hit-call score of the fitted dose curve at least 0.9, where 1 is the maximum; inconclusive = response in the unintended direction; inactive = score below 0.9.

Key:
[1] = target: human Opioid Receptor Mu (Opiate Mu), OPRM1 (gene 4988) (UniProt P35372); assay: NVS_GPCR_hOpiate_mu: NovaScreen (NVS) G Protein-Coupled Receptor Assay for human Opioid Receptor Mu (Opiate Mu) (AID 2283290);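 also: hits lower bound tracer signal versus DMSO meaning displacement of the ligand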
Chain of human Opioid Receptor Mu (Opiate Mu), OPRM1 (gene 4988) (P35372 whole entry, looked up): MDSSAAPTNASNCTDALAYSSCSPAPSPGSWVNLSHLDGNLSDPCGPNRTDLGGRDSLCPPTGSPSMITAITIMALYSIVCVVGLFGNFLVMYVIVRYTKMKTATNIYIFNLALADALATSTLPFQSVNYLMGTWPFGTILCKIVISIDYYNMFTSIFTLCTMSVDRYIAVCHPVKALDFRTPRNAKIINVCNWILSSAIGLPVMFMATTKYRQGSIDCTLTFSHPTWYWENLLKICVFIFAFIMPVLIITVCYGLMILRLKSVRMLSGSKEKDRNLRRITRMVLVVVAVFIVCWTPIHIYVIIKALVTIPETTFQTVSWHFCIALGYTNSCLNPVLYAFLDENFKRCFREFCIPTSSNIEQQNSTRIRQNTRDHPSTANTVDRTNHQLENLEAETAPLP
Method in brief: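 CHO-derived receptor protein, cell-free; radioligand displacement, filtration + scintillation counting, read at 2.5 h. DMSO = negative control/baseline. Primary: 25 uM single conc, duplicate; secondary: concentration series.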

[2] = target: guinea pig Bradykinin Receptor B2 (BK2), BDKRB2 (gene 100135486) (UniProt O70526); assay: NVS_GPCR_gBK2: NovaScreen (NVS) G Protein-Coupled Receptor Assay for guinea pig Bradykinin Receptor B2 (BK2) (AID 2283292)
Chain of guinea pig Bradykinin Receptor B2 (BK2), BDKRB2 (gene 100135486) (O70526 whole entry, looked up): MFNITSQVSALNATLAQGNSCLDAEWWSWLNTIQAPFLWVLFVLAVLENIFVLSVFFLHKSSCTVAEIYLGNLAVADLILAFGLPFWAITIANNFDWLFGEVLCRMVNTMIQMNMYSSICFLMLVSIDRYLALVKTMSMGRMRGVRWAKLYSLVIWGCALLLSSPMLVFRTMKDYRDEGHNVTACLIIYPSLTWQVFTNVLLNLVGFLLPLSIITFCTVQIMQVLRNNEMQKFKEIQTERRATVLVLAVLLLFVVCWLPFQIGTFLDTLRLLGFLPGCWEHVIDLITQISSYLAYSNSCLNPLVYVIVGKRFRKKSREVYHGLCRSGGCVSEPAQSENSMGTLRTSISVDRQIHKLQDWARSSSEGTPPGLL
Method in brief: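 Radioligand displacement on guinea pig ileum membranes for 1 h, read by filter-based scintillation counting; loss of signal relative to DMSO. Compounds were screened in duplicate at 25 uM, and those passing the threshold were retested in concentration-response up to 50 uM.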

[3] = target: mouse Cholecystokinin, CCK2 Receptor (CCKB), Cckbr (gene 12426) (UniProt P56481); assay: NVS_GPCR_mCKKBCentral: NovaScreen (NVS) G Protein-Coupled Receptor Assay for mouse Cholecystokinin, CCK2 Receptor (CCKB) (AID 2283293)
Method in brief: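 Radioligand displacement binding on mouse forebrain membranes, 2 h exposure, filter-based scintillation counting. Primary screen in duplicate at 25 uM; actives (e.g. ≥30% inhibition) retested in concentration-response up to 50 uM; loss of binding signal relative to DMSO.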

[4] = tested on: rat Adrenergic, Alpha 1B Receptor (Adra1B), gene 24173; assay: NVS_GPCR_rAdra1B: NovaScreen (NVS) G Protein-Coupled Receptor Assay for rat Adrenergic, Alpha 1B Receptor (Adra1B) (AID 2283297)
Method in brief: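 Rat liver membranes, radioligand displacement with filter-based scintillation detection, 1 h incubation. Primary screen in duplicate at 25 uM; actives retested in concentration series; activity relative to DMSO.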

[5] = target: rat Gamma-Aminobutyric Acid Type B Receptor (GABBR), Gabbr1 (gene 81657) (UniProt Q9Z0U4); assay: NVS_GPCR_rGABBR: NovaScreen (NVS) G Protein-Coupled Receptor Assay for rat Gamma-Aminobutyric Acid Type B Receptor (GABBR) (AID 2283301)
Chain of rat Gamma-Aminobutyric Acid Type B Receptor (GABBR), Gabbr1 (gene 81657) (Q9Z0U4 whole entry, looked up): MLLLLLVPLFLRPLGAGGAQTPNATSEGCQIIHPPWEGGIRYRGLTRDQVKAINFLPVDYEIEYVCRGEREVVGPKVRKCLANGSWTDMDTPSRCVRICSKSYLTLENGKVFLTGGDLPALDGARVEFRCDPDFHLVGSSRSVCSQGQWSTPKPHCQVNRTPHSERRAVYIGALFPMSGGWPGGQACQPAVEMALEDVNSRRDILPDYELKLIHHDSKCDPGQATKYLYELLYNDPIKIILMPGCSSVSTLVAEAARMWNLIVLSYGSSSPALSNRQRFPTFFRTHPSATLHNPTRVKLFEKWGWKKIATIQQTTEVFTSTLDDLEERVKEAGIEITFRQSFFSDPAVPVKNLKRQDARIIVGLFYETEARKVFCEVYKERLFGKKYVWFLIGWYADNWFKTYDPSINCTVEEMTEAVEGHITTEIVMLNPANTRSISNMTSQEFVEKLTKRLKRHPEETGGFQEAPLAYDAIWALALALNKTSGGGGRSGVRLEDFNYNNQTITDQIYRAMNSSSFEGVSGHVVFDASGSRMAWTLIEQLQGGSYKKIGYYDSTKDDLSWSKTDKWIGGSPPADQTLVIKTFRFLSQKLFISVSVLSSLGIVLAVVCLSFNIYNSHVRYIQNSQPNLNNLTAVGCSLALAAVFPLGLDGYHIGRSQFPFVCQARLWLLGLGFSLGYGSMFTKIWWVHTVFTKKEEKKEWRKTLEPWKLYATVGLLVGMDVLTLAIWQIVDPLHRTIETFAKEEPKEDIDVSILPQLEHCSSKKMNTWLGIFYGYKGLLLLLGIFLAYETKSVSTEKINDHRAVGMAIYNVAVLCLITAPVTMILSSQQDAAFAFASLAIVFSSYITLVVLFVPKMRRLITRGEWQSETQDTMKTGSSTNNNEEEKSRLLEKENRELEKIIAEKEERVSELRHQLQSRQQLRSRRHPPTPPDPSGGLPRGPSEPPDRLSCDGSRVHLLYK
Method in brief: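 Radioligand displacement on rat cortical membranes, 1 h, filter-based scintillation counting. Primary screen at 25 uM in duplicate; compounds passing threshold re-tested in concentration-response up to 50 uM; loss of binding fitted against DMSO.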

[6] = target: Metabotropic glutamate receptor 1 (Rattus norvegicus) (UniProt P23385); assay: NVS_GPCR_rmMGluR1: NovaScreen (NVS) G Protein-Coupled Receptor Assay for rat Glutamate Metabotropic Receptor 1 (MGluR1) (AID 2283305)
Method in brief: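 Rat cerebellum membrane preparation, radioligand displacement binding read by filter-based scintillation counting 1 hour after dosing. Initial duplicate single-point screen at 25 uM, then concentration-response up to 50 uM; loss of signal versus DMSO baseline scored.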

Adra2b (gene 24174) = Adra2b (gene 24174) (UniProt P19328); assay: NVS_GPCR_rmAdra2B: NovaScreen (NVS) G Protein-Coupled Receptor Assay for hybird cells Adrenergic, Alpha 2B Receptor (Adra2B) (AID 2283306)
Chain of Adra2b (gene 24174) (P19328 whole entry, looked up): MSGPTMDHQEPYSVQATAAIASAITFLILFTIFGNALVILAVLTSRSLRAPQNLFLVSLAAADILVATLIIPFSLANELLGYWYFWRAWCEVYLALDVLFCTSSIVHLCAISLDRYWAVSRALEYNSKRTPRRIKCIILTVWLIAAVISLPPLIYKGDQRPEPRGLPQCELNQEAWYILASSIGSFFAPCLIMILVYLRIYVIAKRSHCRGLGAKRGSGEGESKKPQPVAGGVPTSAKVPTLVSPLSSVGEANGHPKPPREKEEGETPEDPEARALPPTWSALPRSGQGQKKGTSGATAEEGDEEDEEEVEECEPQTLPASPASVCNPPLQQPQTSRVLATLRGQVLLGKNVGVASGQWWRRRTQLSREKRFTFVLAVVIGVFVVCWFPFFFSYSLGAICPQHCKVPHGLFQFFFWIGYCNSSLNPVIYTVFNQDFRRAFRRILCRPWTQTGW
Method in brief: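 Radioligand filter-binding assay on membrane proteins from neuroglioma/blastoma hybrid cells (rodent), 1 h after dosing; scintillation counting, loss of signal vs DMSO. Primary screen in duplicate at 25 uM, actives then run in concentration series.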

[7] = target: rat Neurokinin-3 Receptor (NK3), Tacr3 (gene 24808) (UniProt P16177); assay: NVS_GPCR_rNK3: NovaScreen (NVS) G Protein-Coupled Receptor Assay for rat Neurokinin-3 Receptor (NK3) (AID 2283310)
Chain of rat Neurokinin-3 Receptor (NK3), Tacr3 (gene 24808) (P16177 whole entry, looked up): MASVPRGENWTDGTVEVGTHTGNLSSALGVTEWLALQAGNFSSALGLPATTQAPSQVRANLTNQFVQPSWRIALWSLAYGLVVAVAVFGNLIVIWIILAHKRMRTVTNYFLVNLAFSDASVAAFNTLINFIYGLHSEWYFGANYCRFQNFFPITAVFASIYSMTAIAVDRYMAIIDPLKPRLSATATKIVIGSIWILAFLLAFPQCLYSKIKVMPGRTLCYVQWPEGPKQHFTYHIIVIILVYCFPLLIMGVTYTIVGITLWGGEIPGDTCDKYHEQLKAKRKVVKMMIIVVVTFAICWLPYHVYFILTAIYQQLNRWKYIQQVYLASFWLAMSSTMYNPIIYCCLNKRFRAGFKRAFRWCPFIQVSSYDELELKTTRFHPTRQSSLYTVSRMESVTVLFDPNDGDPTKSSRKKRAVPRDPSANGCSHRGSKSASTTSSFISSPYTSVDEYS
Method in brief: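 Rat cortical membranes; radioligand binding with filtration and scintillation counting, 2 h after dosing. Primary screen in duplicate at 25 uM, then concentration-response up to 50 uM; loss of binding signal relative to DMSO.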

[8] = target: rat Somatostatin Receptor (SST), Sstr1 (gene 25033) (UniProt P28646); assay: NVS_GPCR_rSST: NovaScreen (NVS) G Protein-Coupled Receptor Assay for rat Somatostatin Receptor (SST) (AID 2283314)
Method in brief: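 Rat forebrain membranes; radioligand displacement read by filter-based scintillation counting 1 h after dosing. Primary screen in duplicate at 25 uM. Actives (e.g., 30% inhibition) were rerun as concentration-response to 50 uM max and fitted against DMSO.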

[9] = target: rat Neonicotinoid receptor (NNR), Chrna7 (gene 25302) (UniProt Q05941); assay: NVS_LGIC_rNNR_BungSens: NovaScreen (NVS) Ligand-Gated Ion Channel Assay for rat Neonicotinoid receptor (NNR) (AID 2283315)
Chain of rat Neonicotinoid receptor (NNR), Chrna7 (gene 25302) (Q05941 whole entry, looked up): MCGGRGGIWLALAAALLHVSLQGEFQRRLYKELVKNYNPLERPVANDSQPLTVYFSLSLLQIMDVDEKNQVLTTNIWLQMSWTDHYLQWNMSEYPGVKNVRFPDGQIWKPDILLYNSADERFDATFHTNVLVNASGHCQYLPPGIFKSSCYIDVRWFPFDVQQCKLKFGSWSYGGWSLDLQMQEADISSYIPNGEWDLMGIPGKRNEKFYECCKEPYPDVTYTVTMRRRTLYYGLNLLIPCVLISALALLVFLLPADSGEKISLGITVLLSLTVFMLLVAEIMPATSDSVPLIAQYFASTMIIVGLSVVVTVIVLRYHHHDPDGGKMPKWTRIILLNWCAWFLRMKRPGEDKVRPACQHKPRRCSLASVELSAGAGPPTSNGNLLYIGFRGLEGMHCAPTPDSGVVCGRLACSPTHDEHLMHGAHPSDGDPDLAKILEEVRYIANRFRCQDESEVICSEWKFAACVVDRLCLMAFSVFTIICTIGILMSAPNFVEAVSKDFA
Method in brief: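 Radioligand displacement binding on rat cortical membranes, 2.5 h incubation, filtration and scintillation counting. Loss of specific binding fitted relative to DMSO.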

[10] = target: rat Vasopressin 1 Receptor (V1), Avpr1a (gene 25107) (UniProt P30560); assay: NVS_GPCR_rV1: NovaScreen (NVS) G Protein-Coupled Receptor Assay for rat Vasopressin 1 Receptor (V1) (AID 2283316)
Method in brief: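 Radioligand binding on rat liver membranes, 1.5 h incubation, filter-based scintillation counting. Single 25 uM screen in duplicate; chemicals meeting threshold (e.g. 30% inhibition) run in concentration-response up to 50 uM.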

[11] = target: rat Serotonin, 5-Hydroxytryptamine Receptor (5HT), Non-Selective Binding, Htr1a (gene 24473) (UniProt P19327); assay: NVS_GPCR_r5HT_NonSelective: NovaScreen (NVS) G Protein-Coupled Receptor Assay for rat Serotonin, 5-Hydroxytryptamine Receptor (5HT), Non-Selective Binding (AID 2283295)
Chain of rat Serotonin, 5-Hydroxytryptamine Receptor (5HT), Non-Selective Binding, Htr1a (gene 24473) (P19327 whole entry, looked up): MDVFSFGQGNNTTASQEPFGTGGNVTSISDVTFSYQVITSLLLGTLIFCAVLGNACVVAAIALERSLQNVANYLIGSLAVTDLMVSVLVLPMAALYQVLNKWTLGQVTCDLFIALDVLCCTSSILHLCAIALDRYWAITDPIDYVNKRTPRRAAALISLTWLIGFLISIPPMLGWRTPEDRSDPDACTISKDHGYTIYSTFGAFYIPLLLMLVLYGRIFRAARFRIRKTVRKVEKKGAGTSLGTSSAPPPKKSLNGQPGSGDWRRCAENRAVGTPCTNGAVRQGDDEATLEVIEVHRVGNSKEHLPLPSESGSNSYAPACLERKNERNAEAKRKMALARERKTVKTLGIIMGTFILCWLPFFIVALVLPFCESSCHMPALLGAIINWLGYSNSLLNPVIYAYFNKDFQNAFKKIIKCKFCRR
Method in brief: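 Radioligand displacement on rat cortical membranes, 1 h incubation, filter-based scintillation counting. Primary duplicates at 25 uM, actives retested in concentration series; loss of signal fitted against DMSO as baseline.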

[12] = target: rat Adrenergic, Alpha 1A Receptor (Adra1A), Adra1a (gene 29412) (UniProt P43140); assay: NVS_GPCR_rAdra1A: NovaScreen (NVS) G Protein-Coupled Receptor Assay for rat Adrenergic, Alpha 1A Receptor (Adra1A) (AID 2283296)
Chain of rat Adrenergic, Alpha 1A Receptor (Adra1A), Adra1a (gene 29412) (P43140 whole entry, looked up): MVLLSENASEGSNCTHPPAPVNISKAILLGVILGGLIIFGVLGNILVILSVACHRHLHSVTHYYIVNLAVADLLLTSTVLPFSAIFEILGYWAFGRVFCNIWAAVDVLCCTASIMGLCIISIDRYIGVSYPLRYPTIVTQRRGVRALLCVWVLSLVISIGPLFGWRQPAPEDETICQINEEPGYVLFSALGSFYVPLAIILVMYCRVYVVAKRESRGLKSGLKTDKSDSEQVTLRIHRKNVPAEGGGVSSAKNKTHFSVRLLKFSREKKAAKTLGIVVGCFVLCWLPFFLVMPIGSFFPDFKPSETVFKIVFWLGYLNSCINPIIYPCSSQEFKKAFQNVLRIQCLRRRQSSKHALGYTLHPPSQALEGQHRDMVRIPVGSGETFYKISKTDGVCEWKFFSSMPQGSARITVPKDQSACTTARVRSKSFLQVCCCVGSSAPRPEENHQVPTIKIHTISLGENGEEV
Method in brief: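 Rat cortical membranes pretreated with chlorethyl clonidine; competitive radioligand displacement, 1 h. Filter-based scintillation counting. Primary screen in duplicate at 25 uM, actives followed in concentration series.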

[13] = target: rat Adrenergic Receptor, Alpha 2 (Adra2), Non-selective Binding, Adra2a (gene 25083) (UniProt P22909); assay: NVS_GPCR_rAdra2_NonSelective: NovaScreen (NVS) G Protein-Coupled Receptor Assay for rat Adrenergic Receptor, Alpha 2 (Adra2), Non-selective Binding (AID 2283299)
Chain of rat Adrenergic Receptor, Alpha 2 (Adra2), Non-selective Binding, Adra2a (gene 25083) (P22909 whole entry, looked up): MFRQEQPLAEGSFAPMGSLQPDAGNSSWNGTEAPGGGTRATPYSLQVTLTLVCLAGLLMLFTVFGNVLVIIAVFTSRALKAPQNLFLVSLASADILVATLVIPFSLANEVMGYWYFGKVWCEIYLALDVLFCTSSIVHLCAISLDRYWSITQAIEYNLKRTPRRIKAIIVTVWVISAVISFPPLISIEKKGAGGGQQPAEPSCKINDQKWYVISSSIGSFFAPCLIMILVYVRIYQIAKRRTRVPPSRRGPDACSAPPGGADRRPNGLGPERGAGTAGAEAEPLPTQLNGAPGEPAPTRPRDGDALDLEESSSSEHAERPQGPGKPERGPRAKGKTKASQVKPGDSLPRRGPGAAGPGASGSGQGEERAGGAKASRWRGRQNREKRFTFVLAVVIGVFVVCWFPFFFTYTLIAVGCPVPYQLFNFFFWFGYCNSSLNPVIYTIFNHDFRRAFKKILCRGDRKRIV
Method in brief: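 Rat cortical membranes, radioligand competitive displacement read by filter-based scintillation counting 1.25 hours after dosing. Primary screen in duplicate at 25 uM; actives followed up in concentration series.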

[14] = target: rat Opioid Receptor, Non-selective Sodium (Na+) Binding, Oprm1 (gene 25601) (UniProt P33535); assay: NVS_GPCR_rOpiate_NonSelectiveNa: NovaScreen (NVS) G Protein-Coupled Receptor Assay for rat Opioid Receptor, Non-selective Sodium (Na+) Binding (AID 2283311)
Method in brief: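 Rat forebrain membranes, radioligand displacement with filter scintillation counting, 1.5 h incubation. Screened in duplicate at 25 µM; hits then run in concentration-response up to 50 µM; loss of binding fitted versus DMSO.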

[15] = target: rat Opioid Receptor, Non-selective Binding, Oprm1 (gene 25601) (UniProt P33535); assay: NVS_GPCR_rOpiate_NonSelective: NovaScreen (NVS) G Protein-Coupled Receptor Assay for rat Opioid Receptor, Non-selective Binding (AID 2283318)
Method in brief: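 Rat forebrain membranes, cell-free radioligand binding with filter-based scintillation counting, read 1.5 h after dosing. Primary screen in duplicate at 25 uM; actives retested in concentration series. Loss of signal versus DMSO baseline scored.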

[16] = target: rat Adrenergic Receptor, Beta (Adrb), Non-selective Binding, Adrb1 (gene 24925) (UniProt P18090); assay: NVS_GPCR_rAdrb_NonSelective: NovaScreen (NVS) G Protein-Coupled Receptor Assay for rat Adrenergic Receptor, Beta (Adrb), Non-selective Binding (AID 2283298)
Chain of rat Adrenergic Receptor, Beta (Adrb), Non-selective Binding, Adrb1 (gene 24925) (P18090 whole entry, looked up): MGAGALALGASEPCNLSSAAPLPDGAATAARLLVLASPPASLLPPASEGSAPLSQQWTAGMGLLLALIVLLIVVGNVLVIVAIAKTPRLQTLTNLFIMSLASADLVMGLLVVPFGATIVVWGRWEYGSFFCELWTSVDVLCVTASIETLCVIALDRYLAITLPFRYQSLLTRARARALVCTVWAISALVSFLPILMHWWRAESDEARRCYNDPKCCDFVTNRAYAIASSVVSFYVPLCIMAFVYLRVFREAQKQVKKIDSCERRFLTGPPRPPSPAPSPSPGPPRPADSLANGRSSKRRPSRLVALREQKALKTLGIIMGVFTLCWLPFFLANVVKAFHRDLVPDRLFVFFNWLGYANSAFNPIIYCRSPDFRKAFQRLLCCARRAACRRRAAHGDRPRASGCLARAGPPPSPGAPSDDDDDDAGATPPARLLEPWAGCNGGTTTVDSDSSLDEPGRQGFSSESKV
Method in brief: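 Non-selective beta-adrenergic radioligand binding in rat cortical membranes, 1 h incubation, filter-based scintillation read-out. Primary screen 25 uM in duplicate; hits retested in concentration-response up to 50 uM, DMSO baseline.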

[17] = target: rat Glutamate Metabotropic Receptor 5 (MGluR5), Grm5 (gene 24418) (UniProt P31424); assay: NVS_GPCR_rmMGluR5: NovaScreen (NVS) G Protein-Coupled Receptor Assay for rat Glutamate Metabotropic Receptor 5 (MGluR5) (AID 2283307)
Method in brief: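 Rat whole-brain membrane preparation; filter-based radioligand binding read by scintillation counting, 1.5 h after dosing. Single-point screen at 25 uM in duplicate; hits over threshold (e.g. 30% inhibition) retested in concentration-response up to 50 uM; loss of signal vs DMSO.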

[18] = target: rat Neurokinin-1 Receptor (NK1), Tacr1 (gene 24807) (UniProt P14600); assay: NVS_GPCR_rNK1: NovaScreen (NVS) G Protein-Coupled Receptor Assay for rat Neurokinin-1 Receptor (NK1) (AID 2283309)
Method in brief: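 Rat submaxillary gland membranes; radioligand displacement read by filter-based scintillation counting after 1 h. Primary screen in duplicate at 25 uM; actives retested in concentration series; loss of binding fitted versus DMSO.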

CCCCCCCCCC
outcome [1]: inactive
outcome [2]: inactive
outcome [3]: inactive
outcome [4]: inactive
outcome [5]: inactive
outcome [6]: inactive
outcome (Adra2b (gene 24174)): inactive
outcome [7]: inactive
AC50 [8]: 2.19 µM (active)
outcome [9]: inactive
AC50 [10]: 25 µM (active)

c1ccc(C(O[C@@H]2CCCN(CCc3ccc4c(c3)OCO4)C2)c2ccccc2)cc1
AC50 [1]: 5.65 µM (active)
outcome [2]: inactive
AC50 [11]: 5.63 µM (active)
AC50 [12]: 11.3 µM (active)
AC50 [4]: 17 µM (active)
AC50 [13]: 19.5 µM (active)
outcome [5]: inactive
AC50 (Adra2b (gene 24174)): 7.75 µM (active)
AC50 [14]: 6.18 µM (active)
AC50 [8]: 14.6 µM (active)
outcome [9]: inactive
AC50 [15]: 2.71 µM (active)

OCCOCCOCCO
outcome [16]: inactive

CC[C@H](C)C(=O)O[C@H]1C[C@H](O)C=C2C=C[C@H](C)[C@H](CC[C@@H](O)C[C@@H](O)CC(=O)O)[C@H]21
outcome [17]: inactive

NC(=O)N1c2ccccc2C=Cc2ccccc21
outcome [5]: inactive

NC(=O)NN=Cc1ccc([N+](=O)[O-])o1
outcome [16]: inactive

CCCCCCCCCCCCCCCCOS(=O)(=O)O
AC50 [1]: 4.11 µM (active)
AC50 [4]: 12.5 µM (active)

CCCC(CCC)C(=O)O
outcome [5]: inactive

CNC(C)=O
outcome [2]: inactive

CCCCCCCCCCCCCCO
outcome [1]: inactive

S=P(N1CC1)(N1CC1)N1CC1
outcome [13]: inactive

OC(Cn1cncn1)(Cn1cncn1)c1ccc(F)cc1F
outcome [14]: inactive

O=c1[nH]cnc2c1ncn2[C@H]1CC[C@@H](CO)O1
outcome [11]: inactive
outcome [5]: inactive

C=CN1CCCC1=O
outcome [1]: inactive

O=C(O)[C@H](O)[C@@H](O)C(=O)O
outcome [1]: inactive

CCn1nc(C)c2c1C(=O)NCC(c1ccc(O)cc1)=N2
outcome [1]: inactive
outcome [11]: inactive
outcome [12]: inactive
outcome [16]: inactive
outcome [13]: inactive
outcome [18]: inactive
outcome [7]: inactive
outcome [15]: inactive
